Laboratory results taken from article PMC10943123.

Target: Small nuclear ribonucleoprotein G (UniProt P62308)
Test: cross-link between two proteins; cross-linking mass spectrometry

Small nuclear ribonucleoprotein-associated proteins B and B', P14678
listed as a hit: yes
